Source: PubChem BioAssay
sEH activator – soluble epoxide hydrolase activators, primary screen, biochemical, human sEH; Bifunctional epoxide hydrolase 2 (Homo sapiens), P34913; purified human sEH enzymatic activity, activator screen; activation, % at 2 µM; actives 0.04% (n = 91,000); in the data active = activation above about 37%
CYP2C19 act – human CYP2C19 activators, primary screen, biochemical, luminescence. Cytochrome P450 2C19 (Homo sapiens), P33261. recombinant CYP2C19, luciferin-H EGE luminescence; hits give high values; 0 = fully inhibited enzyme, 1 = untreated enzyme. activation factor at 5 µM. 96,000 tested, under 10 active. AID 1025, 2008;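 active = activation factor of at least 2 at 5 µM in the primary screen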;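 also: 0 = wells with 2.5 mM tranylcypromine and 1 = vehicle-only wells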
CYP2C9 act – human CYP2C9 activators, primary screen, biochemical, luminescence | actives 1.4% (n = 96,000) | activation factor at 5 µM | recombinant CYP2C9, luciferin-H conversion; hits give high values; factor 1 = untreated enzyme, 0 = blocked | Cytochrome P450 2C9 (Homo sapiens), P11712;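 active = activation factor of 2 or more for CYP2C9 at a 5 µM dose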;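 also: 0 = sulfaphenazole-blocked wells and 1 = vehicle-only wells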
Target sequence (P11712 whole entry, looked up): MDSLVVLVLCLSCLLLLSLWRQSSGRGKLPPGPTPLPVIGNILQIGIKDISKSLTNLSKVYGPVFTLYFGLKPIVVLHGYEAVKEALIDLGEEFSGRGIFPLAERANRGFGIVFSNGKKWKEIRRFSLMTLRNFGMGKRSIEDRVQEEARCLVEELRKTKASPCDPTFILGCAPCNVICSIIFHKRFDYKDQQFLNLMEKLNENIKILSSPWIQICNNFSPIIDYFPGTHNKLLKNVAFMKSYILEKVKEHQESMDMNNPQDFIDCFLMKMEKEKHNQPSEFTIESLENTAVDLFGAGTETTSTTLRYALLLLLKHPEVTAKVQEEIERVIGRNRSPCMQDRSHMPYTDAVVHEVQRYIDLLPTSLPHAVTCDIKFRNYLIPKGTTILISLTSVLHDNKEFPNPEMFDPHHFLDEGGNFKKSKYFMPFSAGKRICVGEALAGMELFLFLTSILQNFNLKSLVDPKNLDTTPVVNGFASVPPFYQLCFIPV
CYP2C19 inh – blockers of cytochrome P450 2C19 activity – biochemical, luminescence, ADME assay, primary screen; inhibition, % at 5 µM; CYP2C19 Supersomes, luciferin-H EGE luminescence, 30 min; P33261; AID 778, 2007; actives 21% (n = 96,000);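 active = CYP2C19 inhibition above a set limit at 5 µM in the primary screen, cut at about 50% in these data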;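 also: plate controls were negative control wells for no effect and 2.5 mM tranylcypromine positive control for full effect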
CYP2C9 inhib – blockers of cytochrome P450 2C9 activity – biochemical, luminescence, ADME assay, primary screen. P11712. CYP2C9 Supersomes, luciferin-H conversion. inhibition, % at 5 µM. actives 20% (n = 96,000). AID 777, 2007;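 active = blocking of liver enzyme CYP2C9 beyond about 50% at 5 µM, limit read from the data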
sEH inhibitor – soluble epoxide hydrolase inhibitors, primary screen, biochemical, human sEH | Bifunctional epoxide hydrolase 2 (Homo sapiens), P34913 | recombinant human sEH enzymatic activity assay | inhibition, % at 2 µM | actives 0.34% (n = 91,000) | AID 707, 2007; in the data active = inhibition above about 80%
Starred values were filed as active, the others as inactive; . = not tested or not shown. This is a sample that favours compounds with a hit; in the whole collection about 27% have one here.

SMILES | sEH activator | CYP2C19 act | CYP2C9 act | CYP2C19 inh | CYP2C9 inhib | sEH inhibitor
O=C(Nc1ccc(CN2CCCCC2)cc1)c1ccc(Br)o1 | 8.1 | 1.1 | 1.1 | -6.0 | -7.1 | -10.1
CCC1CCCCN1CCCNC(=O)c1cn(CC(C)C)c(=O)c2cc(OC)c(OC)cc12 (stereo unspecified) | -42.4 | 1.1 | 1 | -14.5 | -0.9 | 41.9
O=S(=O)(c1cccs1)N1CCN(CC(O)COc2cc(Cl)ccc2Cl)CC1 (stereo unspecified) | -5.0 | 0.5 | 0.7 | 45.7 | 34.6 | 4.6
Cc1ccc(CNC(=O)CCC(=O)c2cccs2)cc1 | 4.6 | 0.1 | 1.3 | 85.1* | -34.9 | -3.8
COc1ccc(N2CCN(C(=O)CSc3nnc(CNc4ccccc4)o3)CC2)cc1 | 11.7 | . | . | . | . | -11.8
C/C(=N\NC(=O)c1ccccn1)C12CC3CC(CC(C3)C1)C2 | -71.4 | 1 | 1 | -4.6 | 3.7 | 71.4
Cc1nc(CS(=O)(=O)c2ccc(Cl)cc2)cc(Sc2ccc(Cl)cc2)n1 | -0.9 | 0.9 | 0.1 | 12.3 | 88.3* | 1.9
COc1ccc(CNC(=O)C(c2ccc(C)cc2)N(Cc2cccs2)C(=O)c2ccc3c(c2)OCCO3)cc1 (stereo unspecified) | 5.8 | 0.3 | 0.5 | 66.1* | 49.4 | -3.3
COc1ccc(CCNC(=O)C2CCCN2C(=O)NC2CCCCC2)cc1OC (stereo unspecified) | -19.8 | 0.9 | 0.9 | 5.8 | 6.1 | 20.8
C=COCCNC(=O)Nc1ccc(Cl)c(Cl)c1 | -5.4 | . | . | . | . | 8.0
CC1Cc2ccccc2N1Cc1cc(=O)n2ccsc2n1 (stereo unspecified) | 7.9 | . | . | . | . | -10.7
COC(=O)CN1C(=O)C(O)(CC(=O)c2ccccc2)c2ccccc21 (stereo unspecified) | -2.6 | 0.5 | 0.9 | 51.2* | 12.7 | 2.1
COc1cc(/C=C(\C#N)c2nc3ccccc3[nH]2)ccc1Oc1ccc([N+](=O)[O-])cn1 | 1.7 | 0.9 | 0.6 | 12.1 | 37.2 | 0.7
CC(=O)N(CC(C)(C)CC=C(C)C)c1ccccc1 | . | 0.5 | 0.9 | 51.5* | 13.1 | .
Cc1ccc(NC(=O)N(C2=NCC(C)S2)c2ccccc2)cc1 (stereo unspecified) | 8.7 | . | . | . | . | -6.0
CC(C)C(=O)N(c1ccc2oc(=O)sc2c1)S(=O)(=O)c1ccccc1 | 6.4 | 0.9 | 1 | 6.6 | 2.8 | -5.8
O=C(Cc1cnn(-c2ccccc2)c1)c1ccc(O)c(O)c1O | -10.7 | 0.3 | 0.2 | 65.1* | 79.1* | 9.8
COc1ccccc1NS(=O)(=O)c1ccc(C(=O)OCC(=O)NCc2ccco2)cc1 | 5.7 | 0.2 | 0.2 | 83.6* | 84.7* | -3.6
Cc1ccc(C(=O)OCC(=O)Nc2ccccc2N2CCOCC2)cc1 | 5.5 | . | . | . | . | -4.0
CCN1CCN(C(=O)c2ccc3c(c2)N(Cc2ccc(F)cc2)C(=O)c2ccccc2S3=O)CC1 (stereo unspecified) | -1.4 | . | . | . | . | 1.1
Cc1cc(C)n2nc(SCc3ncc(-c4ccccc4)o3)nc2n1 | . | 0.1 | 0.8 | 86.0* | 18.8 | .
COc1ccccc1CNC(=O)CN1C(=O)C(C)N(c2ccc(C)cc2)C1=O (stereo unspecified) | 8.1 | 0.8 | 0.9 | 19.0 | 10.0 | -6.8
COc1ccc(N=c2scc(-c3ccc(OC)cc3)n2CCO)cc1 | 16.3 | . | . | . | . | -16.4
CCCN(CCC)C(=O)Cc1coc2ccc3ccccc3c12 | 5.9 | 0.4 | 1.9 | 63.9* | -93.0 | -10.6
O=C(NCCc1ccccc1)NC1CCCCC1 | -82.1 | 0.4 | 0.8 | 59.4* | 16.1 | 82.5*
SMILES | sEH activator | CYP2C19 act | CYP2C9 act | CYP2C19 inh | CYP2C9 inhib | sEH inhibitor
Cc1cccc(N2CCN(C(=O)Cc3c(C(=O)O)[nH]c4ccc(Cl)cc34)CC2)c1C | -8.7 | 0.6 | 0.1 | 42.8 | 87.1* | 9.9
CC1CCCN(S(=O)(=O)c2ccc(NC(=O)c3cccc(-n4cnnn4)c3)cc2)C1 (stereo unspecified) | -95.7 | 0.8 | 0.7 | 17.7 | 30.6 | 95.8*
CCOC(=O)C(Cc1c[nH]c2ccccc12)NC(=O)c1ccco1 (stereo unspecified) | 6.7 | 0.2 | 0.3 | 77.6* | 72.2* | -7.1
Cc1cc(Cl)ccc1OCC(=O)N/N=C1\CCCc2ccccc21 | -72.1 | 0.8 | 0.7 | 17.2 | 29.5 | 71.3
COc1cc(CNC2CCCC2)cc(Cl)c1OCc1ccc(F)cc1 | 11.7 | 0 | 0.7 | 95.4* | 31.2 | -9.1
CCCN1/C(=C(/C#N)C2=NS(=O)(=O)c3ccccc32)N(C)c2ccccc21 | 8.9 | 0.9 | 1 | 14.6 | -0.3 | -11.5
Cc1cc(-c2[nH]nc3c2C(c2ccc(Cl)cc2)C(C#N)=C(N)O3)c(C)s1 (stereo unspecified) | -0.1 | . | . | . | . | 1.5
Cc1nnc2c3cnn(-c4ccc(Cl)cc4)c3ncn12 | . | 0.9 | 1.1 | 8.9 | -9.0 | .
O=C1/C(=C/c2ccc(F)c(F)c2)CSc2sccc21 | -3.1 | 0.6 | 0.2 | 40.1 | 77.7* | 4.4
O=C(CSc1nc(N2CCCCC2)nc(N2CCCCC2)n1)N1CCN(c2ccccc2)CC1 | . | 0.2 | 0.2 | 76.6* | 82.8* | .
COc1cc(CC(=O)Nc2nccs2)cc(OC)c1OC | . | 0.2 | 0.6 | 79.8* | 40.7 | .
CNc1nc(Nc2ccc(C(C)=O)cc2)nc(OC(C(F)(F)F)C(F)(F)F)n1 | 2.0 | 1 | 0.8 | 0.7 | 22.4 | -1.7
CC(C)(C)n1nnnc1C(c1ccccc1F)N1CCN(C2CCCC2)CC1 (stereo unspecified) | . | 1.1 | 1 | -9.1 | 3.2 | .
Cc1cc(O)cc(O)c1-c1onc(C(F)(F)F)c1-c1cscn1 | -8.2 | 0.2 | 0.8 | 79.8* | 16.8 | 9.3
O=C(OCn1ncc(Cl)c(Cl)c1=O)c1ccc(C(F)(F)F)cc1 | -6.4 | 0.2 | 0.8 | 83.1* | 22.5 | 9.0
COc1ccc(N2CCN(C(=S)Nc3cc(C)ccc3C)CC2)cc1 | 2.6 | 0.7 | 0.7 | 32.3 | 25.4 | -0.3
O=C(c1cccc(F)c1)N1CCN(C(=O)c2cc(-c3ccc(Cl)cc3Cl)on2)CC1 | 2.4 | 0.2 | 0.6 | 79.8* | 39.4 | -2.8
Cc1ccc(-c2cc(C(=O)NCc3ccccn3)c3ccccc3n2)cc1 | -9.0 | 0.7 | 0.5 | 25.3 | 49.3 | 11.5
CCn1c(SC)nnc1-c1c[nH]c2ccccc12 | . | 0.3 | 1 | 72.4* | 4.3 | .
O=C1CC2(CON=C2c2ccc(F)cc2)C(=O)N1c1ccc(F)cc1 (stereo unspecified) | -3.1 | 0.1 | 0.5 | 89.2* | 51.4* | 1.9
CCCNC(=O)c1ccc(N(Cc2ccccc2)S(C)(=O)=O)cc1 | -6.6 | 0.6 | 0.7 | 35.3 | 25.6 | 5.4
